# Compounds without any hit were thinned out: in the full panel of roughly 83,000, 20% have a hit.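 Plates (96-well) were seeded with cells, treated with compound at one concentration, and incubated for 48 hours before percent growth was determined.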 Unmarked numbers belong to inactive results. Activity calls are given as the source filed them. How the source made its calls: active means growth percent below 10; inactive means the rest.
# Test system: MDA-MB-468 breast
# Assay: NCI-60 one-dose screen, 48 h (100 = growth as untreated, 0 = no growth, -100 = all killed)
# Conditions: 10 µM unless noted
row,Structure (SMILES),growth
1,N/C(=N\C(N)=N\c1nc2ccccc2s1)c1ccnc(Cl)c1,51.9%
2,O=C1c2ccccc2C(=O)c2c1ccc(C(Br)Br)c2[N+](=O)[O-],-66.5% (active)
3,COc1cc(Oc2cc(-c3cccnc3)ccc2NC(=O)Nc2ccc(F)cc2F)cc(OC)c1OC,97.7%
4,NS(=O)(=O)c1ccc(Nc2nc(Nc3ccccc3)nc(-n3nc(-c4ccccc4)cc3-c3ccccc3)n2)cc1,11.7%
5,COc1cccc(-c2cc3c(O)cc(C#N)cc3[nH]2)c1,102%
6,O=C1C(=O)N(CCCCn2cc(CO)nn2)c2ccccc21,98.6%
7,COc1ccc(C(=O)n2nc(/C=C/c3ccc(O)c(OC)c3)cc2/C=C/c2ccc(O)c(OC)c2)cc1,-8.43% (active)
8,O=c1[nH]nnc2cc(Cl)ccc12,104%
9,O=c1oc2cc(OS(=O)(=O)c3ccccc3)c(Cl)cc2c2c1CCCCCC2,62.2%
10,CCOc1cccc(Nc2nc(N)nc3[nH]c4ccc(O)cc4c23)c1,8.38% (active)
11,O=C1c2c(c3c4ccccc4n(CCCCCCBr)c3c3[nH]c4ccccc4c23)C(=O)N1O,-3.78% (active)
12,COC(=O)/C=C1/CCC2C3CCC4=CC(=O)C(Br)CC4(C)C3C(=O)CC12C (centres undefined),13.9%
13,CNCCNc1nc2ccccc2c2c(=O)c3cccc(OC)c3sc12,20.9%
14,CN(C)CCCN=c1cc2c(=O)n(CCCN(C)C)c(=O)c3c(NCCCN(C)C)cc4c(O)n(CCCN(C)C)c(=O)c1c4c3-2,-53.2% (active)
